# Rows were chosen to be rich in hits. Some 3.2% of all compounds tested hit in one or more screens of this group.
# Mcl1-Bid inh = disrupts binding of human Mcl-1 to Bid peptide; Q07820; TR-FRET Mcl-1/Bid-Dy647 peptide binding, 1536-well; inhibition, % at 21.7 µM; hit rate 0.97% among 220,000; AID 1021;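 active = compounds that cut the binding signal by more than half at the single screening dose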;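 note: His-tagged Mcl-1 with europium anti-His antibody binding Bid BH3 peptide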
# Target sequence (Q07820 whole entry, looked up): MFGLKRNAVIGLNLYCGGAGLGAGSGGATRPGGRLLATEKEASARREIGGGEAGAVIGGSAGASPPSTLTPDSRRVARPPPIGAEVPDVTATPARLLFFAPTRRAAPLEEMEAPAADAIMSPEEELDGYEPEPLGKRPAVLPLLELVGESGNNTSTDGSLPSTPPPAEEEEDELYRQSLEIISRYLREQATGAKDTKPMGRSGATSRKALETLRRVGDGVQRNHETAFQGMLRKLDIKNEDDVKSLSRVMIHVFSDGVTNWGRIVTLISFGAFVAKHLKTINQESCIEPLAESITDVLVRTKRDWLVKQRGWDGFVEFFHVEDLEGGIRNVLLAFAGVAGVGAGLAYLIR
# 14-3-3 Bad PPI = disrupts binding of bovine 14-3-3 zeta to phospho-Bad peptide; inhibition, % at 21.7 µM; hit rate 0.71% among 220,000; P63103; TR-FRET 14-3-3zeta/Dy647-pBad peptide displacement, 1 h;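 active = inhibition above about 70%, limit read from the data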
# Target sequence (P63103 whole entry, looked up): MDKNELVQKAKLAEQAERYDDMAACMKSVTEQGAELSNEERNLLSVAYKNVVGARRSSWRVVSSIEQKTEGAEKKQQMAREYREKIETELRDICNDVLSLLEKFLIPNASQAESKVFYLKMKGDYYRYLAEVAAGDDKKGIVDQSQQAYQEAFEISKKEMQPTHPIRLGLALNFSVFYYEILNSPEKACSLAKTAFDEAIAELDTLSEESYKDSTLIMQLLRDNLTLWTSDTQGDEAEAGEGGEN
# Bim-Mcl-1 = inhibitors of Bim-Mcl-1 interaction, human; inhibition, % at 10 µM; Q07820; AID 1009; Bead-based flow cytometry, Bim peptide-Mcl-1 binding; hit rate 0.1% among 190,000; in the data active = inhibition above about 40%
# Mcl1 Noxa PPI = disrupts binding of human Mcl-1 to Noxa peptide | Q07820 | hit rate 1.5% among 220,000 | inhibition, % at 21.7 µM | TR-FRET Mcl-1/Noxa peptide binding, 2 h;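 active = compounds that cut the protein-peptide binding signal by more than 50% relative to plate controls in a single-dose test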;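 note: His-tagged Mcl-1 with rhodamine Noxa BH3 peptide and terbium anti-His antibody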
# NCF1 inh = p47phox (human) inhibition | P14598 | p47phox/p22phox peptide binding, fluorescence polarization, 2 h | inhibition, % at 24.7 µM | hit rate 0.53% among 220,000;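 active = inhibition above about 30%, limit read from the data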
# Numbers stand for hits; – = inactive; · = no result shown; ! = not confirmed by another sample; [ ] = dose if it differs, or a comment.
SMILES,Mcl1-Bid inh,14-3-3 Bad PPI,Bim-Mcl-1,Mcl1 Noxa PPI,NCF1 inh
CCOC(=O)N1CCN(S(=O)(=O)c2cc(Br)cc3c2N(C(C)=O)C(C)C3)CC1 (centres undefined),–,–,–,–,–
CC(C)=CCc1c(O)cc2oc3c(CC=C(C)C)c(O)c(O)c(CC=C(C)C)c3c(=O)c2c1O,–,–,·,60,–
O=C(CNC(=O)Cc1ccc(Cl)cc1)NCc1ccco1,–,–,–,–,–
COc1cccc(N2CCN(C(=O)CN(C)S(=O)(=O)c3ccc4c(c3)c(=O)n(C)c(=O)n4C)CC2)c1,–,–,–,–,–
O=C1S/C(=C\C=C\c2ccco2)C(=O)N1c1ccc(O)cc1,–,–,–,56.4,–
CSc1[nH]c(=O)c(C(=O)O)cc1C#N,–,71,–,–,–
Cc1ccc(Cl)c(OCCCN(C)Cc2ccccc2)c1,77.4,71.9,·,–,–
COc1cc2ccc(=O)oc2c(CC=C(C)C)c1OC,–,–,·,–,–
O=C(N/N=C/c1ccccn1)NC12CC3CC(CC(C3)C1)C2,–,–,·,–,–
CN1CCN(C(c2cccnc2)c2ccc3cccnc3c2O)CC1 (centres undefined),–,–,–,51.6,–
COc1cc(/C=N/Nc2nn3cnnc3c3ccccc23)ccc1O,–,–,–,68,–
Cc1cc(NC(=O)CSc2nnc3c(C)cc4ccccc4n23)no1,–,–,–,–,–
Cc1ccc(NC(=O)CN2C(=O)/C(=C3\SC(=S)N(C4CCS(=O)(=O)C4)C3=O)c3ccccc32)cc1 (centres undefined),100,93[fluorescence artefact?],–,75,76
CC(=O)Cc1nsc(NC(=O)c2ccc(-c3cc(Cl)ccc3Cl)o2)n1,–,–,–,–,–
Cc1cccc(NC(=S)N/N=C/c2cccc(O)c2)c1C,–,–,·,–,–
N#Cc1c(N)sc(=S)c2c1CCCCC2,–,–,–,71.0,–
CCCCOC(=O)c1cccnc1,–,–,·,–,–
O=C(CSc1nc2ccccc2n1CCc1ccccc1)c1ccc(O)c(O)c1,52,94,–,102,–
Nc1cc(=O)[nH]c(SCC(=O)N2CCCc3ccccc32)n1,–,–,–,–,–
CC(C)OCCCn1c(SCC(=O)N2CCc3ccccc32)nc2ccccc2c1=O,–,–,–,–,–
Clc1cccc(/C=N/Nc2nc(Cl)nc3ccccc23)c1,–,–,–,87,–
O=C(Nc1sc2c(c1C(=O)c1ccc(Cl)cc1)CCCC2)c1cccnc1,–,70.9,–,–,–
CCOC(=O)C1CCCN(Cc2ccccc2Cl)C1 (centres undefined),–,71,–,–,–
Nc1cccc2[nH]c(C(F)(F)F)nc12,–,–,–,51.6,–
O=c1oc2ccccc2c(Nc2ccc3ccccc3c2)c1[N+](=O)[O-],–,–,–,67,–
SMILES,Mcl1-Bid inh,14-3-3 Bad PPI,Bim-Mcl-1,Mcl1 Noxa PPI,NCF1 inh
CCc1c(C)nc(SC(C(=O)O)c2ccccc2)c(C#N)c1C (centres undefined),–,–,–,–,–
O=C(Nc1ccccc1)c1cc([N+](=O)[O-])ccc1Cl,–,–,·,–,41.8
CC(=O)c1ccc(Oc2ccc(C(C)=O)cc2)cc1,99.0,–,–,–,–
O=C1C(Br)=Cc2cccc3cccc1c23,–,–,·,–,31
Cc1cccc(CC2CC(=O)N(c3nc4ccccc4s3)C2=O)c1 (centres undefined),–,–,–,–,–
O=C(NCC1CCCO1)C(c1ccccn1)N(Cc1ccccc1Cl)C(=O)CN1C(=O)c2ccccc2S1(=O)=O (centres undefined),–,–,–,–,–
COC(=O)CSc1nnc(CNc2nc(-c3ccccc3)cs2)n1C,–,–,–,–,–
C=CCNc1sc(C(=O)c2ccccc2)c(N)c1-c1nc2ccccc2s1,–,–,–,–,–
COCCNC(=O)c1onc(CSc2cc(C)ccc2C)c1C(=O)O,–,78,–,–,–
CN1CCc2nc(SCC(=O)Nc3ccc(F)cc3)c(C#N)cc2C1,–,–,–,–,37
O=C(NCCCN1CCOCC1)C1CC(=O)N(CCc2ccccc2)C1 (centres undefined),–,–,–,–,–
CCOC(=O)N1CCN(C(=O)c2ccc3c(SCC(=O)O)c4c(nc3c2)CCCC4)CC1,–,–,–,–,–
Cc1onc(-c2c(Cl)cccc2Cl)c1C(=O)N1CCN(c2ccccc2)CC1,–,–,–,–,–
Cc1ccc(S(=O)(=O)Oc2cc(N)c3c(n2)CCC3)cc1,–,–,·,–,–
Cc1cc(C)c2c(=O)[nH]c(SCC(=O)c3ccc(F)c(C)c3)nc2n1,58.9,–,–,–,37.6
CC(=O)OCc1c(C(F)(F)F)nn(C)c1SCc1ccc(Cl)cc1,–,141[fluorescence artefact?],–,–,–
CC(C)(CC(=O)O)CC(=O)Nc1cc(C(F)(F)F)cc(C(F)(F)F)c1,–,–,·,–,–
Cc1cc(C(=O)COC(=O)CCc2nc3ccccc3s2)c(C)n1C,–,–,–,59.1,–
O=C(CCl)NCCN1C(=O)S/C(=C\c2cccnc2)C1=O,–,–,–,–,–
Cc1c(N)cc(N)cc1C(=O)O,–,84,·,–,–
Cc1ccc(CSc2nnc(SCC(=O)N/N=C/c3c[nH]c4ccccc34)s2)cc1,90,95,–,76,39
N/C(=N\OC(=O)c1ccc(Br)o1)c1ccccn1,–,–,–,–,–
O=C(N/N=C/c1ccco1)c1cccc(N2Cc3ccccc3C2)c1,–,–,–,75.2,–
O=C(Nc1ccc(N2CCCC2)c(Cl)c1)c1ccc([N+](=O)[O-])o1,–,–,–,59,–
CN1CCCN(C(=O)c2cc(-c3ccc(Cl)c(Cl)c3Cl)nc3ccccc23)CC1,–,–,–,–,–
SMILES,Mcl1-Bid inh,14-3-3 Bad PPI,Bim-Mcl-1,Mcl1 Noxa PPI,NCF1 inh
Cc1ccc2nsnc2c1NC(=O)Cc1ccc(Cl)cc1,–,–,–,–,–
Cc1ccc(-c2nn(CC(=O)NCc3cc(-c4nn(C)c(=O)c5ccccc45)ccc3C)c(=O)c3ccccc23)cc1,78.8,71.7,–,–,59.2
CCN(CC)c1ccc2c(Cl)cc(=O)oc2c1,–,–,–,–,–
CCc1ccc(C2=NN(CCC(=O)NCc3cccs3)C(=O)CC2)cc1,–,–,–,–,–
N#Cc1c(N)sc2c1CCCCCC2,–,–,–,–,–
O=C(OCC(=O)N1CCCc2ccccc21)c1cccc(S(=O)(=O)N2CCc3ccccc32)c1,–,–,–,–,–
COc1ccc(N(CCCN2C(=O)c3cccc4cccc(c34)C2=O)C(=O)c2ccncc2)cc1,–,–,–,–,–
Oc1ccc(/C=N/Nc2nn3cnnc3c3ccccc23)cc1,–,–,·,51,–
Cc1ccc2nsnc2c1NC(=O)c1ccc(-c2cc(Cl)ccc2Cl)o1,–,–,–,51,–
Cc1ccc(S(=O)(=O)N(C)c2c(C)ccc(S(=O)(=O)NC(C)(C)C)c2C)cc1,–,–,–,–,–
COC(=O)C(CC(=O)c1ccc(Cl)cc1)c1ccc(C(C)C)cc1 (centres undefined),–,·,–,–,32
O=S(=O)(Nc1c(S(=O)(=O)c2ccccc2)c2nc3ccccc3nc2n1C1CCCCC1)c1ccccc1,57,–,–,55,–
CCOC(=O)c1cccc(-n2c(C)nc3ccccc3c2=O)c1,–,–,–,–,–
CCNc1ccc2c(Cl)cc(=O)oc2c1,97,–,–,–,–
O=C(N/N=C/c1c(O)n(Cc2ccccc2)c(=O)c2ccccc12)c1cccnc1,–,–,–,–,–
CC12CCC(C(=O)N(NC(=O)c3ccccc3Cl)C1=O)C2(C)C (centres undefined),–,–,–,–,–

# Screens deposited in PubChem by several laboratories.
